Inhibition data for 16 molecules are collected here from ChEMBL document CHEMBL1961873, “Compounds: GSK PKIS; Assays: Nanosyn kinase panel” (2012).

Experiment [1] deals with Mitogen-activated protein kinase 3 (Homo sapiens) (UniProt P27361). The note with it: at 1 µM.
For experiment [2], the target named is SRSF protein kinase 3 (Homo sapiens) (UniProt Q9UPE1). To be noted: at 0.1 µM.
Experiment [3] has the same target. To be noted: at 1 µM.
Experiment [4] has as its target Mitogen-activated protein kinase 14 (Homo sapiens) (UniProt Q16539). To be noted: at 0.1 µM.
Experiment [5] has the same target. To be noted: at 1 µM.
Experiment [6] deals with Mitogen-activated protein kinase 11 (Homo sapiens) (UniProt Q15759). To be noted: at 0.1 µM.
The target is the same in experiment [7]. To be noted: at 1 µM.
The target of experiment [8] is T1, Mitogen-activated protein kinase 13 (Homo sapiens) (UniProt O15264).
T1 sequence (whole entry): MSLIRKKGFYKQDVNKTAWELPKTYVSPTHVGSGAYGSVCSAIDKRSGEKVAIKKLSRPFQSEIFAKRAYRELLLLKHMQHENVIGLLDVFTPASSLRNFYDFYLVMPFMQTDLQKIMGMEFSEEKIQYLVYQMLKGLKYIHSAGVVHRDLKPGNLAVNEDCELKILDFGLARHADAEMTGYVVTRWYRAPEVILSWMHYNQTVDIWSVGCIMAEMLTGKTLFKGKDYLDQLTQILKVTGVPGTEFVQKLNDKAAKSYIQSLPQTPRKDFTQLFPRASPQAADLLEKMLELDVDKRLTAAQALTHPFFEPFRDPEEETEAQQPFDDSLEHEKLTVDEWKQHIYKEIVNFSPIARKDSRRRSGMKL
To be noted: at 0.1 µM.

Experiment [9] concerns the target T1, Mitogen-activated protein kinase 13 (Homo sapiens). The note with it: at 1 µM.
The target in experiment [10] is T2, Mitogen-activated protein kinase 12 (Homo sapiens) (UniProt P53778).
T2 sequence (whole entry): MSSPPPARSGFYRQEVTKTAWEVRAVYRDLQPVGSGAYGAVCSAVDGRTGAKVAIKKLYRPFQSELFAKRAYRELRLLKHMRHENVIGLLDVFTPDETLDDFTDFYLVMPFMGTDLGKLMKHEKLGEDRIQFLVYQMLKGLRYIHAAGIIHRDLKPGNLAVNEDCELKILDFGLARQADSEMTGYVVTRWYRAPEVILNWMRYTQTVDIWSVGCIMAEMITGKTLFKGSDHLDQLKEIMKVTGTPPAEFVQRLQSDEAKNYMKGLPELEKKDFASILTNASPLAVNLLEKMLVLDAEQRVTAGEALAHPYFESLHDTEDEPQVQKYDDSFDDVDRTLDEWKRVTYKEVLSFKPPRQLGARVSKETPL
To be noted: at 0.1 µM.

Where “and” joins values, the source holds several entries; their conditions need not be identical. Equal values may be shown once.

Chain of SRSF protein kinase 3 (Homo sapiens) (Q9UPE1 whole entry): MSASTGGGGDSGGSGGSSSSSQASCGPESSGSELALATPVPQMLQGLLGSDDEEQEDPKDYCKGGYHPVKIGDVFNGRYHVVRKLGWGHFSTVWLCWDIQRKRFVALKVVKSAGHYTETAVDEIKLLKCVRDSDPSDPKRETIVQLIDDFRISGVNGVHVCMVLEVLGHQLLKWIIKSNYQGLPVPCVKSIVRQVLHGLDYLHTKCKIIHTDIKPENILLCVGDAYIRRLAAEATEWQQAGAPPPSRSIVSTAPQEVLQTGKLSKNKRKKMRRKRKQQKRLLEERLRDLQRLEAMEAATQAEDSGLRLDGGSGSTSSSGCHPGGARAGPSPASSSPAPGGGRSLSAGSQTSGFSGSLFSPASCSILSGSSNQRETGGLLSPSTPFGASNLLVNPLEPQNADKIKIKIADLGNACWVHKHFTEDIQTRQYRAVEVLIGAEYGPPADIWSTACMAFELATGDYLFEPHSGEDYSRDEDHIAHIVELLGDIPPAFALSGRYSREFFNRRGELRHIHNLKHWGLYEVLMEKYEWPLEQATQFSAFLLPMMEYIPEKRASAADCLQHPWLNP
Chain of Mitogen-activated protein kinase 3 (Homo sapiens) (P27361 whole entry): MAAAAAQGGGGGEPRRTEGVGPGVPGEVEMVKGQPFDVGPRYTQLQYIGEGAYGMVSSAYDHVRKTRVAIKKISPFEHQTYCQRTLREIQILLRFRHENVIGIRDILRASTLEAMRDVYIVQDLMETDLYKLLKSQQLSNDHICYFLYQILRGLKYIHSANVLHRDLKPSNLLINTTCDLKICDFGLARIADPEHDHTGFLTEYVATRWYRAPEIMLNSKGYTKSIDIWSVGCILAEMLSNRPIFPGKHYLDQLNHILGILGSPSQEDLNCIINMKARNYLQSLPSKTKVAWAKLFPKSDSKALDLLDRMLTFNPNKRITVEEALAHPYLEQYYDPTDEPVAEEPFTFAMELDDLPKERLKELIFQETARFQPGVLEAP
Chain of Mitogen-activated protein kinase 14 (Homo sapiens) (Q16539 whole entry): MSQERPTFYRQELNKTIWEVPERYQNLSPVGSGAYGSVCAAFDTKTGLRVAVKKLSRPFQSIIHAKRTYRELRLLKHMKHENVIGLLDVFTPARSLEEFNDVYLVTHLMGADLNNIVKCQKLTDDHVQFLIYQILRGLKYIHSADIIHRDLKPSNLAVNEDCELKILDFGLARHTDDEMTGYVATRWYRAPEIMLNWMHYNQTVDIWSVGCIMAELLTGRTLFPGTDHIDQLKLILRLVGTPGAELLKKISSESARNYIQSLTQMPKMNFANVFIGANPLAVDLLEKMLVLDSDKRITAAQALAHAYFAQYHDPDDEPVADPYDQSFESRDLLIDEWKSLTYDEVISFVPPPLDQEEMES
Chain of Mitogen-activated protein kinase 11 (Homo sapiens) (Q15759 whole entry): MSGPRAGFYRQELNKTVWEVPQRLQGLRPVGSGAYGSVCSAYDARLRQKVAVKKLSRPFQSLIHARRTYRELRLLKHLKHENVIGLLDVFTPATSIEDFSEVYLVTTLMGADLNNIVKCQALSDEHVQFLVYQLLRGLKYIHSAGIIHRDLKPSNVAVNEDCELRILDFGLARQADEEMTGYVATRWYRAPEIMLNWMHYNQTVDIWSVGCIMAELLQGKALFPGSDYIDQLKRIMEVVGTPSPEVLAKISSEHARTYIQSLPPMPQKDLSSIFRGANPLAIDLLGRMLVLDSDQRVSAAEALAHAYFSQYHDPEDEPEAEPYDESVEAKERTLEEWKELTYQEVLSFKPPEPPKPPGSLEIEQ

By inhibition is commonly meant the drop in the measured response relative to a control, in per cent. As for `O=C1Nc2ccccc2/C1=C1\CCc2cc(O)ccc21`, the inhibition in experiment [1] was 4.54%; in experiment [2], 0.01%; in experiment [3], -0.36%; in [4], 4.38%; in experiment [5], 7.01%; in experiment [6], 4.9%. Further, the inhibition stood at 5.91% in experiment [7], 3.43% in [8], 6.56% in [9] and 4.33% in experiment [10].
On to `CS(=O)(=O)CCNCc1ccoc1-c1ccc2ncnc(Nc3ccc(OCc4ccccc4)cc3)c2c1`, for which the inhibition in experiment [1] was 1.25%; in [2], -1.87%; in experiment [3], -1.49%; in experiment [4], 2.69%; in [5], 0.9%; in experiment [6], 2.25%. The inhibition was 1.9% in [7], 0.46% in [8], -0.76% in experiment [9] and 0.71% in [10].
Regarding `OCCCNc1nccc(-c2c(-c3ccc(F)cc3)nn3cc(C(F)(F)F)ccc23)n1`, the inhibition in [1] was 5.6%; in experiment [2] it was 1.09%; in experiment [3] it was 3.54%; in experiment [4], 64.4%; in experiment [5], 91%; in [6], 22.7%. Moreover, the inhibition was 68.7% in [7], 4.11% in [8], 3.39% in experiment [9] and 3.46% in [10].
For the molecule `CCCNc1cccc(-n2ncc3c(N/N=C/c4ccncc4)ncnc32)c1`, the inhibition in [1] was 3.62%; in experiment [2], -0.81%; in experiment [3] it was 0.97%; in experiment [4], 1.81%; in [5] it was 7.62%; in experiment [6] it was 4.76%. Moreover, the inhibition in experiment [7] turned out to be 25.5%; in experiment [8], 0.94%; in experiment [9], 3.1%; in experiment [10], 0.51%.
As to `NS(=O)(=O)c1cccc(N/C=C2\C(=O)Nc3ccccc32)c1`, the inhibition in experiment [1] is 1.27%; in [2], -0.21%; in experiment [3] it was 0.27%; in experiment [4], 7.96%; in [5], 13.5%; in experiment [6] it was 6.33%. Further, the inhibition stood at 9.54% in experiment [7], 1.07% in experiment [8], 5.02% in experiment [9] and 1.32% in experiment [10].
`Fc1cccc(COc2ccc(Nc3ncncc3C#Cc3ccccc3)cc2Cl)c1`: the inhibition in [1] is 5.53%; in [2] it was -0.87%; in [3], 0.58%; in experiment [4], 6.33%; in [5], 11.6%; in [6], 3.77%. The inhibition in experiment [7] was 8.28%; in experiment [8] it was -1.02%; in experiment [9] it was 3.79%; in experiment [10], 2.17%.
Take `CC1=C(C(=O)Nc2ccc3[nH]ncc3c2)C(c2ccc(F)cc2)N=C(c2ccc(C(F)(F)F)nc2)N1` (stereo not drawn): the inhibition was -0.07% in experiment [1]; 0.36% in [2]; 0.93% in experiment [3]; 6.91% in experiment [4]; 7.75% in [5]; 0.24% in experiment [6]. Further, the inhibition worked out at 2.12% in experiment [7], 2.38% in experiment [8], 2.31% in experiment [9] and 0.91% in experiment [10].
Regarding `COc1cccc(-n2ncc3c(N/N=C/c4ccc(C(=O)NCCN(C)C)cc4)ncnc32)c1`, the inhibition in experiment [1] came to 2.75%; in [2] it was 1.28%; in [3], 0.91%; in experiment [4] it was 2.36%; in experiment [5], 11.8%; in [6], 0.2%. Further, the inhibition in experiment [7] came to 3.19%; in experiment [8], 3.46%; in experiment [9], 23.5%; in [10] it was 4.06%.
Consider `COc1cc2c(cc1Nc1nc(Nc3cccc(F)c3C(N)=O)c3cc[nH]c3n1)N(C(=O)CN1CCN(C(C)C)CC1)CC2`, for which the inhibition in experiment [1] was 3.92%; in experiment [2] it was 4.88%; in experiment [3] it was 0.53%; in [4], 5.02%; in experiment [5], 6.81%; in experiment [6], 2.96%. The inhibition in experiment [7] was determined as 3.23%; in experiment [8] it was 0.14%; in experiment [9], 2.89%; in [10], 1.49%.
For `O=C(O[C@H]1CN[C@H](C#Cc2cc3ncnc(Nc4ccc5c(ccn5Cc5cc(F)ccc5F)c4)c3s2)C1)N1CCOCC1`, the inhibition was 2.72% in experiment [1]; -1.71% in experiment [2]; -2.33% in experiment [3]; 5.28% in experiment [4]; 8.23% in [5]; 3.16% in [6]. Further, the inhibition was 5.47% in experiment [7], 2.39% in experiment [8], 5.7% in experiment [9] and 3.21% in experiment [10].
Regarding `CS(=O)(=O)Nc1ccc(-c2cc(-c3ccccc3)cc(C(N)=O)c2N)cc1`, the inhibition in experiment [1] is 2.24%; in experiment [2], -1.51%; in experiment [3], -0.01%; in [4] it was 1.19%; in experiment [5], 0.84%; in experiment [6] it was 1.8%. In addition, the inhibition was 0.17% in [7], 1.96% in [8], 0.64% in experiment [9] and 0.99% in experiment [10].
For the molecule `Nc1nccc(-c2c(-c3ccc(F)cc3)ncn2C2CCNCC2)n1`, the inhibition in experiment [1] is 1.29% and 5.05%; in experiment [2], -1.41% and 0.32%; in experiment [3], -1.34% and 0.18%.
Take `Cc1cc(O)cc(C)c1/C=C/c1cncc(C(=O)OC(C)(C)C)c1`: the inhibition in experiment [1] is 5.66%; in experiment [2], -1.96%; in [3], -3.77%; in experiment [4], 5.49%; in experiment [5] it was 6.26%; in experiment [6], 1.86%. Also, the inhibition was 5.95% in experiment [7], 2.17% in experiment [8], 1.43% in [9] and 2.88% in experiment [10].
In the case of `CS(=O)(=O)CCNCc1ccc(-c2ccc3ncnc(Nc4ccc(OCc5ccccc5)cc4)c3c2)o1`, the inhibition in [1] was 1.62%; in [2], -0.49%; in [3] it was 0.73%; in experiment [4] it was 4.73%; in experiment [5], 7.34%; in experiment [6], 2.9%. The inhibition in experiment [7] was found to be 4.87%; in experiment [8], 2.17%; in experiment [9], 1.45%; in [10], 2.39%.
Turning to `CCS(=O)(=O)c1ccc(OC)c(Nc2ncc(-c3cccc(F)c3)o2)c1`, the inhibition was 5.09% in [1]; -2.3% in experiment [2]; 0.15% in [3]; 13.4% in experiment [4]; 14.9% in experiment [5]; 4.8% in experiment [6]. In addition, the inhibition amounted to 7.52% in experiment [7], 5.58% in [8], 5.36% in experiment [9] and 3.31% in experiment [10].
In the case of `CCOc1ccc2c(-c3ccnc(Nc4cc(OC)cc(C(F)(F)F)c4)n3)cnn2n1`, the inhibition in [1] was 2.27%; in [2], -0.03%; in experiment [3], -0.23%; in experiment [4] it was 8.65%; in [5], 2.85%; in experiment [6] it was -0.59%. The inhibition in experiment [7] stood at 1.71%; in [8], 0.55%; in experiment [9], 2.07%; in experiment [10], 3.42%.
